# Source: PubChem
# The list is not random: actives were taken first. Their share in the collection is about 3.6%.
# Mtb FBA inh = inhibits M. tuberculosis FBA enzyme | purified M. tuberculosis FBA, fluorescence read-out | inhibition, % at 1 µM | 360,000 tested, 2.3% active | P9WQA3; in the data active means inhibition above about 27%
# Target sequence (P9WQA3 whole entry, looked up): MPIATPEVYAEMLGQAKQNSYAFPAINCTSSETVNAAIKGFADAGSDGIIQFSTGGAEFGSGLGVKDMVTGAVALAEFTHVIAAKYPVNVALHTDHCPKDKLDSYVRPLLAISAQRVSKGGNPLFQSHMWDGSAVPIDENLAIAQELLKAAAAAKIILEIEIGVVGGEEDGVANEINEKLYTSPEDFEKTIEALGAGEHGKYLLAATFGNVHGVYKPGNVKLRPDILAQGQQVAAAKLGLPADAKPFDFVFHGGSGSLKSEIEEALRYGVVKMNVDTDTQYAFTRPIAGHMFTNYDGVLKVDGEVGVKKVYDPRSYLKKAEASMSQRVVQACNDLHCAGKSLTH
# Mtb hypoxia inh = inhibitors of hypoxia-regulated fluorescent reporter in Mycobacterium tuberculosis; 300,000 tested, 0.1% active; fluorescence inhibition, % (test concentration not listed); M. tuberculosis hypoxia-regulated fluorescent reporter, fluorescence; in the data active means fluorescence inhibition mostly above about 23%, no sharp cut-off; inactive means mostly below about 17%
# GDH-TPI inh = counter-screen for M. tuberculosis FBA inhibitors: GDH-TPI coupled enzymes | GDH-TPI coupled enzyme counterscreen, NADH absorbance | inhibition, % at 4.8 µM | 360,000 tested, 1.2% active; in the data active means inhibition above about 30%
# Mtb bLac sens = beta-lactam sensitization of Mtb H37Rv; M. tuberculosis H37Rv growth with meropenem, percent inhibition; 330,000 tested, 0.27% active; inhibition, % at 25 µM; call rule not given here;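 further: growth measured after seven days incubation then overnight dye step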
# DUSP3 inh = inhibitors of human VHR1 phosphatase (DUSP3). recombinant VHR phosphatase, pNPP absorbance. 290,000 tested, 0.52% active. P51452. inhibition, % at 13.3 µM; in the data active means inhibition above about 50%
# Hits are given with their value; 0 = inactive; ? = inconclusive; - = no result shown; + = active, no number.
SMILES,Mtb FBA inh,Mtb hypoxia inh,GDH-TPI inh,Mtb bLac sens,DUSP3 inh
CN(C(=O)CSC1=NCCS1)c1ccccc1,0,0,0,0,52
Cc1cccc(N2CCN(C(=O)c3ccc(Cl)c(S(=O)(=O)N4CCc5ccccc5C4)c3)CC2)c1C,0,-,0,0,59
CCCN(CCC)c1nc2ccccc2nc1C(C#N)C(=O)OCCOC (stereo unspecified),0,-,0,0,0
Cc1nn(C)cc1/C=C/C(=O)c1ccccc1,0,0,36,-,0
CCCCn1c(/N=C/c2ccc(N(C)C)cc2)nc2ccccc21,0,-,52.2,0,0
Cc1cccc(/C=C/c2onc(C)c2S(=O)(=O)N2CCC(C(=O)NC(C)(C)C)CC2)c1,0,-,0,?,0
COc1ccc(/C=N/Nc2nnc(-c3ccccc3)c(=O)[nH]2)cc1,0,-,35,0,0
O=C(CCCN1C(=O)c2cccnc2C1=O)Nc1ccc(F)cc1Cl,+,0,0,0,0
Cc1cc2[nH]c(=O)c(=O)[nH]c2cc1S(=O)(=O)NCC(C)c1ccccc1 (stereo unspecified),0,-,0,-,-
CCN(CC)c1ccc(/C=N/NC(=O)c2ccc3nc[nH]c3c2)cc1,0,-,60,0,0
CN(C)CCCN1C(=O)C(=O)/C(=C(/O)c2ccncc2)C1c1cccnc1 (stereo unspecified),0,0,0,-,0
C=CCn1c(O)c(N=NC(=O)CNC(=O)/C=C/c2ccco2)c2ccccc21,0,0,35,0,0
COc1ccc(/C=C/C(=O)NC(=S)NNC(=O)c2cccnc2)cc1OC,0,0,38.4,0,0
Cc1nc2c(C#N)cnn2c2c1CCN(Cc1ccccc1)N2C,0,0,44,0,0
NC1=NC(=O)/C(=C\c2cccs2)S1,0,-,48,0,0
O=C(c1ccc(CNS(=O)(=O)c2ccccc2)cc1)N1CCN(c2ccccn2)CC1,0,-,0,0,0
C=CCC(CC(=O)NCCO)C(=O)NC(COC(=O)C(CC=C)Cc1ccc(F)cc1)c1ccccc1 (stereo unspecified),-,0,-,-,-
COc1ccc(C2NC(=O)NC(C)=C2[N+](=O)[O-])cc1OC (stereo unspecified),0,0,37,0,0
O=C(CNS(=O)(=O)c1cccs1)N1CCN(c2ccccn2)CC1,87,-,0,0,0
COc1ccc(-n2nc3cc(C)c(NC(C)=O)cc3n2)cc1,114,0,0,0,0
CCn1c(O)c(N=NC(=O)CNC(=O)Cc2ccccc2)c2ccccc21,0,0,0,0,0
CCc1cc(C(=O)Cc2cnn(-c3ccccc3)c2)c(O)cc1O,0,0,50,0,0
COc1ccc(C=NNC(=O)C(O)(c2ccccc2)c2ccccc2)cc1OC,-,0,-,-,-
CCOc1ccc(CCN2C(=S)N([C@@H](CC(C)C)CN3CCCC3CN3C(=S)NC[C@@H]3Cc3ccc(O)cc3)C[C@@H]2Cc2ccccc2)cc1 (stereo partly specified),0,-,38,-,-
Cc1c(C(=O)Nc2nc3ccccc3[nH]2)oc2ccccc12,0,0,33,0,0
SMILES,Mtb FBA inh,Mtb hypoxia inh,GDH-TPI inh,Mtb bLac sens,DUSP3 inh
COc1cc(C=NNC(=O)c2csc3c2CCCC3)ccc1OCCN1CCOCC1,-,0,-,-,-
S=c1[nH]c2ccc3ccccc3c2[nH]1,0,0,0,0,53.0
COC(=O)c1cc2c(s1)-c1ccccc1CC2,94,-,0,0,0
COc1ccccc1NCC(=O)NN=C(C)c1ccc(Br)s1,-,0,-,-,-
Cc1ccc(C(=O)NN=CC2=Cc3ccccc3OC2C)cc1 (stereo unspecified),-,0,-,-,-
COc1ccccc1CNC(=O)CC(C)=NNC(=O)COc1ccc(C)cc1Br,-,0,-,-,-
N#C/C(=C(/O)c1ccco1)c1nc2ccccc2s1,0,0,56,0,0
CC1CCC/C(=N\NC(=O)COc2ccccc2Cl)C1 (stereo unspecified),0,-,0,0,51
